# Measured values published in PubChem BioAssay (EPA / NIEHS).
# The source made the active and inactive calls. Rule for the calls: active = hit-call score of the fitted dose curve at least 0.9, where 1 is the maximum; inactive = score below 0.9.
# Assay: ATG_GATA_CIS: Attagene CIS-FACTORIAL HepG2 Assay for human GATA Binding Protein (AID 2282944)
# Conditions: HepG2 GATA cis-element reporter, Attagene multiplex mRNA; actives raise or lower the signal
# Outline: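 Transient MRTU transfection, HepG2, 24 h compound exposure. Total RNA → oligo(dT) RT → PCR → 6-FAM primer extension → HpaI cut → CE. Bidirectional fit vs DMSO.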
SMILES,outcome,AC50
C[Si](C)(C)C(F)(F)C(F)(F)C(F)(F)F,inactive,
FC(F)C(F)(F)COCC1CO1 (stereo not drawn),inactive,
CCN(CC)C(=S)SSC(=S)N(CC)CC,,158 µM (active)
CCOC(N)=O,inactive,
CCc1cccc(CC)c1N,inactive,
Cc1cccc(O)c1C,inactive,
C[C@]12C=CC(=O)C=C1CC[C@H]1[C@@H]3C[C@@H](O)[C@](O)(C(=O)CO)[C@@]3(C)C[C@H](O)[C@@]12F,inactive,
OCCOCCOCCO,inactive,
Cc1nc(-c2ccccn2)ncc1C(=O)Nn1cc(C)c2cc(F)ccc21,inactive,
O=S(=O)(O)CCC(F)(F)C(F)(F)C(F)(F)C(F)(F)C(F)(F)C(F)(F)F,inactive,
O=C1CN(N=Cc2ccc([N+](=O)[O-])o2)C(=O)N1,inactive,
FC(F)(F)COC(OCC(F)(F)F)OCC(F)(F)F,inactive,
FC(F)(F)C(F)(F)C(F)(F)C(F)(F)C(F)(F)C(F)(F)I,inactive,
O=C(O)CO,inactive,
O=C(Cl)C(F)(F)C(F)(F)C(F)(F)C(=O)Cl,inactive,
NC(N)=O,inactive,
OCc1c[nH]c2ccccc12,inactive,
S=P(N1CC1)(N1CC1)N1CC1,inactive,
CCCCC(CC)C(=O)OCCOCCOCCOC(=O)C(CC)CCCC (stereo not drawn),inactive,
CC(C)c1nnc2ccc(-c3ocnc3-c3cc(F)ccc3F)cn12,inactive,
CCCCCCCC1CCC(=O)O1 (stereo not drawn),inactive,
NCC(F)(F)C(F)(F)C(F)(F)C(F)(F)F,inactive,
CCCCCCCCCCCCCCO,,179 µM (active)
CCCCCCCCCC,,0.033 µM (active)
OC(O)(C(F)C(O)(O)C(F)(F)F)C(F)(F)F,inactive,
FC(F)=C(F)C(F)(F)C(F)(F)C(F)(F)C(F)(F)C(F)(F)C(F)(F)F,inactive,
O=C(N[C@H](CO)[C@H](O)c1ccc([N+](=O)[O-])cc1)C(Cl)Cl,inactive,
OCCC(F)(F)C(F)(F)C(F)(F)C(F)(F)F,inactive,
